Data: PubChem BioAssay (NCI)
The panel holds about 79,000 compounds, 15% with a hit somewhere; the sample as a whole holds those more often. The source made the active and inactive calls. No stated cut-off is given here; in the data, active means growth inhibition above about 70%; inactive means the rest.

Assay: NCI Yeast Anticancer Drug Screen. Data for the bub3 strain (AID 167)
Conditions: S. cerevisiae bub3 mutant strain, at 5.0 µM (retest, dose inferred, filed as 0.5), hits give high values
In short: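 Screening used yeast with an engineered genetic alteration affecting cell cycle control. Compound-exposed cultures were compared with vehicle cultures, and reduced growth was taken as inhibition.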
In the case of O=C(N=Nc1c(O)[nH]c2ccccc12)C(O)(c1ccccc1)c1ccccc1, the growth inhibition is reported as 12% (inactive).
In the case of C/C(=N\O)c1ccc2c3c(ccc([N+](=O)[O-])c13)CC2, the growth inhibition is reported as 0% (inactive).
For N#CS/C(Cl)=C(/C(Cl)=C(Cl)Cl)[N+](=O)[O-], the growth inhibition was -21% (inactive).
In the case of N#C/C(=C1C=C/C(=N/O)C=C/1Cl)c1ccccc1, the growth inhibition is reported as 5% (inactive).
With O=C1/C(=C/c2ccc(Cl)c(Cl)c2)CN(C(=O)CCN2CCOCC2)C/C1=C\c1ccc(Cl)c(Cl)c1 the growth inhibition was 99% (active).

Same assay, conditions: S. cerevisiae bub3 mutant strain, at 50.0 µM (retest, dose inferred, filed as 5.0), hits give high values
For Oc1c(Br)cc(Cl)cc1Br, the growth inhibition was 97% (active).
For COc1ccc(C2Oc3ccc(Cl)cc3C=C2[N+](=O)[O-])cc1OC (stereo unspecified), the growth inhibition was 96% (active).
For COC(=O)C(=O)CC(=O)c1cccc(Cl)c1, the growth inhibition was 99% (active).
For O/N=C(/C[N+]12CN3CN(CN(C3)C1)C2)c1ccc(I)cc1, the growth inhibition was 12% (inactive).
With COc1cc(CCN=Cc2cc(Cl)cc(Cl)c2O)c([N+](=O)[O-])cc1OC the growth inhibition was 94% (active).
For COc1ccc2c(c1OC)C1=C(C2=O)c2cc3c(cc2CCN1)OCO3, the growth inhibition was 51% (inactive).
In the case of CC(C)(C)[Si](C)(C)OCC1OC(n2cc(I)c(N)nc2=O)C(O[Si](C)(C)C(C)(C)C)C1O[Si](C)(C)C(C)(C)C (stereo unspecified), the growth inhibition is reported as 99% (active).
For O=S(=O)(Nc1ccccn1)c1ccc(NCc2c3ccccc3nc3cc(Cl)ccc23)cc1, the growth inhibition was 76% (active).
For OCc1ccc2c(c1)CC1(C2)Cc2cc3c(cc2C1O)CCC3 (stereo unspecified), the growth inhibition was 59% (inactive).
With COc1cc(C(c2cc3c(cc2O)OCO3)N2CCOCC2)ccc1O (stereo unspecified) the growth inhibition was 25% (inactive).
With CCCCCCCCCCCCCCSC(=N)N the growth inhibition was 96% (active).
